What was measured:
Assay in all cases: DAPPL (digital affinity profiling via proximity ligation, sequencing); 10 mM Tris-HCl pH 7.5, 50 mM NaCl, 1 mM DTT, 4% glycerol, room temperature, 30 min; GST-TFs on glutathione beads, 16-mer random dsDNA library, 0.1% formaldehyde crosslink after washing; high values mean tight binding
Settings in all cases: protein: recombinant; tags: N-terminal GST; dsDNA, one strand shown
FLI1 = target: T1, FLI1 (Homo sapiens, UniProt Q01543 1-452)
T1 sequence: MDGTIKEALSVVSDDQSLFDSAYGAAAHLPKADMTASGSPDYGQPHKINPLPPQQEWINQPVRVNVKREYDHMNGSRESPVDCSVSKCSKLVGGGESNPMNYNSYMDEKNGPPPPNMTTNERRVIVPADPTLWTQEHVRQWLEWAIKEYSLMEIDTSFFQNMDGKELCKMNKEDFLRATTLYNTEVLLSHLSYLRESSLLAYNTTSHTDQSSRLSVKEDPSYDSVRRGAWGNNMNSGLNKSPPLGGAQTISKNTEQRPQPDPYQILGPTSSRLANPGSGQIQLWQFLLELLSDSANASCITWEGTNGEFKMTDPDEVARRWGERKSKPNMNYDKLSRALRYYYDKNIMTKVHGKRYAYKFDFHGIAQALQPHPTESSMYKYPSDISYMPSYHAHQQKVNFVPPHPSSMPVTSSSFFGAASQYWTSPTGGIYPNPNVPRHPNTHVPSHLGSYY
Method in brief: (§1)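 Human transcription factors were made in yeast as GST fusions, captured on glutathione beads and barcoded with DNA. With a tag-only sample included, the pool was incubated with 200 nmole of a random double-stranded 16-mer DNA library in Tris/NaCl/DTT/glycerol buffer at room temperature for 30 min, then crosslinked with 0.1% formaldehyde after washing, ligated by proximity, amplified and sequenced. For binding signal, each hexamer's read frequency for a factor is divided by its frequency for the tag-only sample.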

ELK1 = target: T2, ELK1 (Homo sapiens, UniProt P19419 1-428)
T2 sequence: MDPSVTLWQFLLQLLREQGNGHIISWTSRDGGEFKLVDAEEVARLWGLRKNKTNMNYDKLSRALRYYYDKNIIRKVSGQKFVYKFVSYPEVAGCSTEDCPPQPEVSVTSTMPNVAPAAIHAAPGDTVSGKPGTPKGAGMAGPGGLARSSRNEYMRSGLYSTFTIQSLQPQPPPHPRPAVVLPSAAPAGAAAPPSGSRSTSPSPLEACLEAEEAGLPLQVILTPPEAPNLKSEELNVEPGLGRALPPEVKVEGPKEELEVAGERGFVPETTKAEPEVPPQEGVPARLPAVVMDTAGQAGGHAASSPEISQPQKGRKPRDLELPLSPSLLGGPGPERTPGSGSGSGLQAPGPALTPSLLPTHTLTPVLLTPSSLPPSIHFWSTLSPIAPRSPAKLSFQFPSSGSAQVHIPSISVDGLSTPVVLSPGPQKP
Method in brief: as §1

GABPA = target: T3, GABPA (Homo sapiens, UniProt Q06546 1-454)
T3 sequence: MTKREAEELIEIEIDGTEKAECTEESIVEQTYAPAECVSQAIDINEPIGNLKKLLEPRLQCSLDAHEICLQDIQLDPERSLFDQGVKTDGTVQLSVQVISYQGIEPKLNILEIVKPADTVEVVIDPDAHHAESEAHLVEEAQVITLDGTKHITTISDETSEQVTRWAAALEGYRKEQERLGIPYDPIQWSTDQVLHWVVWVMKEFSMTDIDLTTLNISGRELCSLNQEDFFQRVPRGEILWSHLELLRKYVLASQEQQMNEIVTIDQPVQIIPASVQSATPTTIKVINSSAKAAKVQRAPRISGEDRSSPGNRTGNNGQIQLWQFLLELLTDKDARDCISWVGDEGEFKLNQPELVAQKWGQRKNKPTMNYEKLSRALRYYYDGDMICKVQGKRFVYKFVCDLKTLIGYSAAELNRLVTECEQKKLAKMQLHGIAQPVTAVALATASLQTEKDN
Method in brief: as §1

ERG = target: T4, ERG (Homo sapiens, UniProt P11308 1-479)
T4 sequence: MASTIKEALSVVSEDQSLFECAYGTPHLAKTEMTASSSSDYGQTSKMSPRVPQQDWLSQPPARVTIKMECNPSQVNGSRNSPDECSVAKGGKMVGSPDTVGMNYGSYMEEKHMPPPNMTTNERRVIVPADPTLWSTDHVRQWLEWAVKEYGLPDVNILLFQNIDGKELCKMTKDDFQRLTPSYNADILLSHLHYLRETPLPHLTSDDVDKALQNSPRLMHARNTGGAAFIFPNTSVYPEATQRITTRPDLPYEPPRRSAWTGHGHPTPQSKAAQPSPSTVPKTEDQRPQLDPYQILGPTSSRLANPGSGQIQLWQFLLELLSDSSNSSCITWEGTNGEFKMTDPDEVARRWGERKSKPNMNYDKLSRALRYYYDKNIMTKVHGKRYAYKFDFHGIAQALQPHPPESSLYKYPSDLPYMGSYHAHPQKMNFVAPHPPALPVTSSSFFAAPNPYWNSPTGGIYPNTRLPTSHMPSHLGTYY
Method in brief: as §1

ELF1 = ELF1 (Homo sapiens, UniProt P32519 1-619)
Method in brief: as §1

EHF = target: T5, EHF (Homo sapiens, UniProt Q9NZC4 1-300)
T5 sequence: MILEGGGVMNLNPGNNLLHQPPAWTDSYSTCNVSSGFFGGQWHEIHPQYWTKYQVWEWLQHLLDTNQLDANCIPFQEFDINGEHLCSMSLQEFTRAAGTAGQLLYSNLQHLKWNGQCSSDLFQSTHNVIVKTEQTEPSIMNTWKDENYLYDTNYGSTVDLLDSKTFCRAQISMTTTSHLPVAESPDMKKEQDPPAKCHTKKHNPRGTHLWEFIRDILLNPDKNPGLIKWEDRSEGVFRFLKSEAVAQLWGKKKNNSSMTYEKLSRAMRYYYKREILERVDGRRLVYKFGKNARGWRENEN
Method in brief: as §1

SPI1 = SPI1 (Homo sapiens, UniProt P17947 1-270)
Method in brief: as §1

SPIB = SPIB (Homo sapiens, UniProt Q01892 1-262)
Method in brief: as §1

ELK3 = target: T6, ELK3 (Homo sapiens, UniProt P41970 1-407)
T6 sequence: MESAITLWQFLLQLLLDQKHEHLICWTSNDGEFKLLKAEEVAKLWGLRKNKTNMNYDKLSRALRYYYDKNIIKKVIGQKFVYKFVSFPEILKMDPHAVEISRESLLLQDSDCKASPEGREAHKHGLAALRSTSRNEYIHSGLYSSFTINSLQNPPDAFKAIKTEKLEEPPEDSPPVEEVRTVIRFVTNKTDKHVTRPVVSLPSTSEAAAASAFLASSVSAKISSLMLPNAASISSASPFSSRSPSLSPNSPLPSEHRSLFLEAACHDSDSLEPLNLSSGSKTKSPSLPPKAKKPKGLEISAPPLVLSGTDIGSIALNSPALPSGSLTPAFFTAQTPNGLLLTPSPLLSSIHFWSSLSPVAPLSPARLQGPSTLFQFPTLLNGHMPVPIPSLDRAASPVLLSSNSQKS
Method in brief: as §1

SPIB, sequence (Q01892 whole entry): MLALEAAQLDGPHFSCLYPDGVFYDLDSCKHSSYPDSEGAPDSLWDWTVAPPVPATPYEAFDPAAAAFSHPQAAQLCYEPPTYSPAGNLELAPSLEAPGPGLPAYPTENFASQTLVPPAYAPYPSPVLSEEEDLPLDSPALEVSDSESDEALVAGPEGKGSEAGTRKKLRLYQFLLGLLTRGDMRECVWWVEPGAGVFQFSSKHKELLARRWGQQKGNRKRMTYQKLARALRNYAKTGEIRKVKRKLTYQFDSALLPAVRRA
ELF1, sequence (P32519 whole entry): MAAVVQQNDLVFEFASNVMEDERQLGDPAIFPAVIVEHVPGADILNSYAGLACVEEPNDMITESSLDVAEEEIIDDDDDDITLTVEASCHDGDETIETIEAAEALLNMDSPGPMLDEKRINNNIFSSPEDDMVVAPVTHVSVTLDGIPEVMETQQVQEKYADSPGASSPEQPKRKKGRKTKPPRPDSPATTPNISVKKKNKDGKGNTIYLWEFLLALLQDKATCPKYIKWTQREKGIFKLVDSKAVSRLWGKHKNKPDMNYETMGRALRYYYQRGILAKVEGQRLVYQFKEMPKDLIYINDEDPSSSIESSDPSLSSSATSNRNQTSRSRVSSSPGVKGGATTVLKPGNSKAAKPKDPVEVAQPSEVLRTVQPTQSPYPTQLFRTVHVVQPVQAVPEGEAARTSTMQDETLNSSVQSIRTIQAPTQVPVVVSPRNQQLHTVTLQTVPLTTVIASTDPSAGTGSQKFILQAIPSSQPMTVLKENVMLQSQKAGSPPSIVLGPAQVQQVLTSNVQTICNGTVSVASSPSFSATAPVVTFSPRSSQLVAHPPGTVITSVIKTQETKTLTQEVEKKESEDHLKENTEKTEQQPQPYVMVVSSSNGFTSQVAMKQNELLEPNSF

Sequence | binding signal (FLI1) | binding signal (ELK1) | binding signal (GABPA) | binding signal (ERG) | binding signal (ELF1) | binding signal (EHF) | binding signal (SPI1) | binding signal (SPIB) | binding signal (ELK3)
ATTCCG | 1.84 fold enrichment (6-mer frequency, TF over GST control) | 1.84 fold enrichment (6-mer frequency, TF over GST control) | 1.65 fold enrichment (6-mer frequency, TF over GST control) | 1.82 fold enrichment (6-mer frequency, TF over GST control) | 1.61 fold enrichment (6-mer frequency, TF over GST control) | 1.86 fold enrichment (6-mer frequency, TF over GST control) | 1.69 fold enrichment (6-mer frequency, TF over GST control) | 1.78 fold enrichment (6-mer frequency, TF over GST control) | 1.78 fold enrichment (6-mer frequency, TF over GST control)
TAAACG | 1.17 fold enrichment (6-mer frequency, TF over GST control) | 1.09 fold enrichment (6-mer frequency, TF over GST control) | 1.15 fold enrichment (6-mer frequency, TF over GST control) | 1.09 fold enrichment (6-mer frequency, TF over GST control) | 1.11 fold enrichment (6-mer frequency, TF over GST control) | 1.17 fold enrichment (6-mer frequency, TF over GST control) | 1.13 fold enrichment (6-mer frequency, TF over GST control) | 1.19 fold enrichment (6-mer frequency, TF over GST control) | 1.13 fold enrichment (6-mer frequency, TF over GST control)
GTCTTT | 1.28 fold enrichment (6-mer frequency, TF over GST control) | 1.21 fold enrichment (6-mer frequency, TF over GST control) | 1.35 fold enrichment (6-mer frequency, TF over GST control) | 1.15 fold enrichment (6-mer frequency, TF over GST control) | 1.26 fold enrichment (6-mer frequency, TF over GST control) | 1.2 fold enrichment (6-mer frequency, TF over GST control) | 1.38 fold enrichment (6-mer frequency, TF over GST control) | 1.23 fold enrichment (6-mer frequency, TF over GST control) | 1.34 fold enrichment (6-mer frequency, TF over GST control)
ACGCTA | 1.14 fold enrichment (6-mer frequency, TF over GST control) | 1.18 fold enrichment (6-mer frequency, TF over GST control) | 1.14 fold enrichment (6-mer frequency, TF over GST control) | 1.2 fold enrichment (6-mer frequency, TF over GST control) | 1.15 fold enrichment (6-mer frequency, TF over GST control) | 1.1 fold enrichment (6-mer frequency, TF over GST control) | 1.19 fold enrichment (6-mer frequency, TF over GST control) | 1.07 fold enrichment (6-mer frequency, TF over GST control) | 1.27 fold enrichment (6-mer frequency, TF over GST control)
TATACA | 1.32 fold enrichment (6-mer frequency, TF over GST control) | 1.29 fold enrichment (6-mer frequency, TF over GST control) | 1.42 fold enrichment (6-mer frequency, TF over GST control) | 1.39 fold enrichment (6-mer frequency, TF over GST control) | 1.27 fold enrichment (6-mer frequency, TF over GST control) | 1.35 fold enrichment (6-mer frequency, TF over GST control) | 1.32 fold enrichment (6-mer frequency, TF over GST control) | 1.22 fold enrichment (6-mer frequency, TF over GST control) | 1.47 fold enrichment (6-mer frequency, TF over GST control)
TACTCC | 1.3 fold enrichment (6-mer frequency, TF over GST control) | 1.2 fold enrichment (6-mer frequency, TF over GST control) | 1.49 fold enrichment (6-mer frequency, TF over GST control) | 1.35 fold enrichment (6-mer frequency, TF over GST control) | 1.37 fold enrichment (6-mer frequency, TF over GST control) | 1.26 fold enrichment (6-mer frequency, TF over GST control) | 1.24 fold enrichment (6-mer frequency, TF over GST control) | 1.23 fold enrichment (6-mer frequency, TF over GST control) | 1.44 fold enrichment (6-mer frequency, TF over GST control)
TAATCT | 1.39 fold enrichment (6-mer frequency, TF over GST control) | 1.34 fold enrichment (6-mer frequency, TF over GST control) | 1.33 fold enrichment (6-mer frequency, TF over GST control) | 1.38 fold enrichment (6-mer frequency, TF over GST control) | 1.4 fold enrichment (6-mer frequency, TF over GST control) | 1.44 fold enrichment (6-mer frequency, TF over GST control) | 1.33 fold enrichment (6-mer frequency, TF over GST control) | 1.4 fold enrichment (6-mer frequency, TF over GST control) | 1.46 fold enrichment (6-mer frequency, TF over GST control)
TACGTA | 1.41 fold enrichment (6-mer frequency, TF over GST control) | 1.36 fold enrichment (6-mer frequency, TF over GST control) | 1.31 fold enrichment (6-mer frequency, TF over GST control) | 1.2 fold enrichment (6-mer frequency, TF over GST control) | 1.32 fold enrichment (6-mer frequency, TF over GST control) | 1.41 fold enrichment (6-mer frequency, TF over GST control) | 1.35 fold enrichment (6-mer frequency, TF over GST control) | 1.15 fold enrichment (6-mer frequency, TF over GST control) | 1.37 fold enrichment (6-mer frequency, TF over GST control)
